Screening results deposited in PubChem BioAssay by several laboratories.
The list is not random: actives were taken first. Their share in the collection is about 5.4%.
Calb FLC: C. albicans growth modulation with fluconazole; growth inhibition, % (concentration not given with the values); 0.57% of 300,000 active; C. albicans CaCi-2 (fluconazole-resistant clinical isolate) + fluconazole, Alamar Blue growth, 48 h;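 active means growth inhibition above about 58% in most replicates, limit read from the data, passing the limit was not always enough; inconclusive means exactly half the replicates above a set limit; inactive means most replicates below a set limit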;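 further: all wells also contain fluconazole at 8 µg/ml as a sub-toxic cotreatment; 0% = median of DMSO wells and 100% = median of geldanamycin control wells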
SKKanGAS inh: SKKanGAS growth inhibition | S. pyogenes SKKanGAS, kanamycin growth, BacTiter-Glo, 6 h | inhibition, % at 7.5 µM | 1.3% of 300,000 active | AID 1662;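 active means mean replicate score, as percent of positive control median, at least 50; inconclusive means mean below 50 but one replicate at or above 50; inactive means mean and every replicate below 50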;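 further: strain carries kanamycin resistance gene driven by streptokinase promoter and grows in 40 µg/ml kanamycin; loss of luminescence reflects streptokinase promoter inhibition or plain growth inhibition; 0% = median of DMSO wells and 100% = positive control at its reference dose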
CSC inhib: blocks cancer stem cells. cancer stem cell-like cells viability, luminescence. inhibition, % at 7.5 µM. 1.1% of 300,000 active; in the data active means inhibition above about 75%; inconclusive means no clear call, values can overlap the other calls; tested in HMLE shEcad cells
Beta apoptosis: beta cell apoptosis inhibition; INS-1E cytokine-induced death, ATP luminescence, 48 h; percent of positive-control rescue, neutral wells zero; protection from apoptosis, % (no concentration beside the values); 0.8% of 300,000 active; AID 435005;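 active means Every replicate reaches about 75%, or at least half do and their mean reaches it too, limit read from the data; inconclusive means At least half of replicates reach the limit but their mean does not; inactive means Under half of replicates reach the limit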;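 further: 0% = cytokine-treated negative control wells and 100% = positive control rescue; higher means more ATP so stronger rescue from cytokine killing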
MPTP block: permeability transition pore inhibition. AID 602449. inhibition, % at 10 µM. 1.4% of 360,000 active. isolated mouse mitochondria, Ca2+ swelling absorbance, 30 min;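 active means inhibition of 50% or more, scaled per plate between neutral and stimulator controls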;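 further: 0% = DMSO wells given calcium and 100% = 1 mM EGTA wells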
Mdm2-MdmX inh: inhibitors of human Mdm2/MdmX interaction; O15151+Q00987; SaOS-2 split-luciferase Mdm2/MdmX complementation, luminescence; inhibition, % at 8 µM; 3% of 330,000 active; AID 485346;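 active means inhibition of at least 50% at 8 µM in the primary screen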
Target sequence (O15151 whole entry, looked up): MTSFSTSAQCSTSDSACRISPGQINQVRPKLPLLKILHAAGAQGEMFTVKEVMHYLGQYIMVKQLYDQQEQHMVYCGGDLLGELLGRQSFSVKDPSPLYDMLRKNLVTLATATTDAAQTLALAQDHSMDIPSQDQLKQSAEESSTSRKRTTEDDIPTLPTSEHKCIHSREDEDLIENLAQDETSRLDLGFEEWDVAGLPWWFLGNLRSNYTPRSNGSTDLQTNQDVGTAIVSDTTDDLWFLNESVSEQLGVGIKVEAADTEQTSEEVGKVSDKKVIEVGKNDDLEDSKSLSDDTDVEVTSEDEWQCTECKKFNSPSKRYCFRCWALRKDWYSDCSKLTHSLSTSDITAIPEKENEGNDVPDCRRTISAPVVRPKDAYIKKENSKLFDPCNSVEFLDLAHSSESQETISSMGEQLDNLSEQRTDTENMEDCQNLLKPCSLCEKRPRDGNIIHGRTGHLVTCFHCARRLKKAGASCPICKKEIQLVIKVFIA
Target sequence (Q00987 whole entry, looked up): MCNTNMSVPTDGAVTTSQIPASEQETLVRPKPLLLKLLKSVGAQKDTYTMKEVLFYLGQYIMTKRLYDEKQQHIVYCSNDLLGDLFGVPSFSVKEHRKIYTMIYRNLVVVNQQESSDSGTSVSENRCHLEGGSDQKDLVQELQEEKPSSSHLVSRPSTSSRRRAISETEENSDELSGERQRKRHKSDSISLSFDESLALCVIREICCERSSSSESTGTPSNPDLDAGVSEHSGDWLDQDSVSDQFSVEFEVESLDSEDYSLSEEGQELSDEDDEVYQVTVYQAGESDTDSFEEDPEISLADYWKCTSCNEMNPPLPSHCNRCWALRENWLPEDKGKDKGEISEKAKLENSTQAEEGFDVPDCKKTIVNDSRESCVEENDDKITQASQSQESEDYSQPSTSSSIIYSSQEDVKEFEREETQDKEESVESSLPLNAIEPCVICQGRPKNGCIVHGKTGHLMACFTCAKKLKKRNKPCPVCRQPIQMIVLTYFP
Rh123 counter: membrane potential counter-screen of mitochondrial pore inhibitors | isolated mitochondria, Rhodamine 123 fluorescence | shares compounds with MPTP block | inhibition, % at 10 µM | 78% of 5,000 active | AID 624504; in the data active means inhibition above about 22%;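 further: 0% = DMSO vehicle and 100% = positive control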
MPTP abs DR: dose response confirmation of mitochondrial permeability transition pore inhibitors; 58% of 780 active; shares compounds with MPTP block; IC50, µM; isolated mitochondria swelling, absorbance; in the data active means IC50 below about 20 µM
MPTP cs DR: counter-screen for mitochondrial permeability transition pore inhibitors, dose response. shares compounds with MPTP block. isolated mitochondria counterscreen, fluorescence read-out. IC50, µM. 49% of 780 active; in the data active means IC50 below about 80 µM
* hit, by the source's call; i = inactive; ? = inconclusive; / = no result shown.

SMILES | Calb FLC | SKKanGAS inh | CSC inhib | Beta apoptosis | MPTP block | Mdm2-MdmX inh | Rh123 counter | others
O=C(C(=O)c1cc(Br)ccc1O)c1cc(Br)ccc1O | / | / | / | / | 95* | / | 97*
O=S(=O)(NCC1CCCO1)c1ccc(-c2ccc(S(=O)(=O)NCC3CCCO3)cc2)cc1 (configuration not stated) | 20 | 12 | 3 | 96* | 86* | 4 | 101*
O=C(Nc1cc(S(=O)(=O)Nc2ccc(Cl)cc2)ccc1O)c1ccc(S(=O)(=O)N2CCCCCC2)cc1 | 15 | 13 | 18 | -12 | 91* | 13 | 42*
CCOC(=O)C1=C(CC)Nc2ccccc2N/C1=N\S(=O)(=O)c1ccc2ccccc2c1 | 20 | 8 | 39 | 5 | 7 | 17 | /
Cc1ccc(/C=C2/SC(=S)N(CCC(=O)N3CCN(C)CC3)C2=O)cc1 | 23 | -1 | 53 | -54 | 79* | 48 | 5 | MPTP abs DR=>100;MPTP cs DR=>80
Oc1cc2c(cc1CN1CCN(c3cccc(C(F)(F)F)c3)CC1)CCC2 | 0 | 13 | 38 | -4 | 0 | 2 | /
COc1ccc(C2c3ccc(O)cc3Oc3ncn(Cc4ccco4)c(=N)c32)cc1 (configuration not stated) | 1 | 6 | 20 | -3 | 1 | 20 | /
COc1ccc(/C=N/NC(=O)Cc2cccs2)cc1 | 3 | 5 | -16 | -2 | 0 | 21 | /
COc1ccccc1C1NC(=O)NC(C)=C1C(C)=O (configuration not stated) | -10 | 4 | -9 | -3 | -3 | -11 | /
CCOC(=O)c1ccc(NC(=O)Nc2ccc3c4c(cccc24)C(=O)N3CC)cc1 | -3 | -3 | 20 | 24 | 95* | 4 | 33*
Cc1ccc(Sc2ncccc2C(=O)NCC(c2ccc(F)cc2)N2CCOCC2)c(C)c1 (configuration not stated) | 5 | -2 | / | 0 | 0 | 10 | /
CC(C)(C)CC(C)(C)NC(=S)Nc1ccc(S(=O)(=O)N2CCOCC2)cc1 | 26 | -3 | 8 | 8 | 100* | 25 | 78*
O=c1cc(C(F)(F)F)[nH]c2ccc(C(F)(F)F)cc12 | -5 | 18 | 32 | 28 | 61* | 15 | 82*
CN(Cc1ccc(OCC(O)CN2CCCCC2)cc1)Cc1ccnc2ccccc12 (configuration not stated) | 4 | -17 | / | / | 95* | / | 106*
COc1ccccc1Nc1nc(-c2c(C)nc3ncccn23)cs1 | 25 | 0 | / | / | 71* | / | 50*
COc1cc2c(cc1NC(=S)Nc1cccc(C(F)(F)F)c1)oc1ccccc12 | -10 | 1 | 50 | 10 | 94* | 29 | 80*
Cc1ccc(NC(=S)NCc2ccccc2)cc1C | -23 | -1 | -14 | -6 | 8 | -2 | /
Cc1cccc(NC(=O)c2c([N+](=O)[O-])c(C(C)(C)C)nn2C)c1 | 6 | -8 | -10 | 8 | 3 | -22 | /
COc1cccc(N2CCN(c3ccc(S(=O)(=O)N4CCN(C)CC4)cc3[N+](=O)[O-])CC2)c1 | / | / | 21 | 2 | -2 | -11 | /
CC(C)COc1ccc(C/C(N)=N/n2cnnc2)cc1 | 4 | 4 | 7 | 35 | 66* | 3 | 54*
CCOc1ccccc1N1CCN(C(=O)Nc2ccc(F)c(Cl)c2)CC1 | -2 | 30 | 8 | 12 | 88* | 23 | 93*
O=C(Nc1cc(S(=O)(=O)Nc2ccccc2Cl)ccc1O)c1cc2c(s1)CCCC2 | 2 | -1 | 8 | 6 | 89* | 32 | 83*
CCCCNc1c(-c2ccc(SC3CCCCC3)cc2)nc2cnccn12 | / | / | / | / | 0 | 0 | /
COc1ccc(NC(=O)CNc2cccc(C#N)c2)cc1Cl | 6 | 1 | -13 | 6 | -2 | 0 | /
COc1cccc(C(=O)N2c3cc(C)ccc3OCC2C(C)(C)C)c1 (configuration not stated) | -2 | 9 | -2 | 5 | -1 | 9 | /
SMILES | Calb FLC | SKKanGAS inh | CSC inhib | Beta apoptosis | MPTP block | Mdm2-MdmX inh | Rh123 counter | others
O=c1c2cn[nH]c2nc(SCc2cc(=O)n3cc(Br)ccc3n2)n1-c1ccc(Br)cc1 | 33 | 25 | / | -16 | -1 | 24 | /
O=C(c1cc(Br)ccc1Cl)N1CCN(c2ncccn2)CC1 | -7 | -7 | 8 | 0 | 0 | -27 | /
CN(C)C(=O)c1ccc(-c2cc(C(F)(F)F)nn2C)s1 | 12 | 10 | -2 | 3 | 1 | -39 | /
Clc1ccccc1Nc1nc(-c2ccncc2)nc2ccccc12 | -3 | -1 | 23 | 1 | -1 | 40 | /
Cc1ccc(NC(=O)Nc2cnccn2)cc1Cl | 7 | -5 | 9 | 2 | 63* | -8 | 64*
Cc1cc(C)c(OCC(=O)Nc2cccc(NC(=O)c3ccco3)c2)c(Br)c1 | -18 | 27 | -9 | -6 | 6 | 23 | /
COc1ccccc1NS(=O)(=O)c1cc(NC(=S)Nc2cc(C)cc(C)c2)ccc1Cl | 24 | 9 | 17 | 3 | 97* | 19 | 94*
Cc1ccc(S(=O)(=O)N2CCOCC2)cc1NC(=O)Nc1ccc([N+](=O)[O-])cc1 | / | / | 23 | 2 | 100* | 33 | 99*
COc1ccc(CCNC(=O)C(C(=O)c2ccc(F)cc2)n2ccccc2=O)cc1OC (configuration not stated) | -7 | -3 | -13 | -1 | -1 | 2 | /
C[C@@H]1CN([C@@H](C)CO)C(=O)c2cc(Br)cnc2O[C@@H]1CN(C)S(C)(=O)=O | / | / | / | / | -2 | / | /
CC(CN(C)C)CN1c2ccccc2Sc2ccccc21 (configuration not stated) | / | / | 7 | / | 77* | 40 | -11 | MPTP abs DR=7.1*;MPTP cs DR=>80
Cc1ccc(CS(=O)Cc2ccc(C(=O)NC3CCCC(C)C3C)o2)cc1 (configuration not stated) | -11 | -3 | -1 | 4 | 0 | 22 | /
COc1ccc(NS(=O)(=O)c2cccc(NC(=O)c3ccc(Cl)nc3)c2)cc1 | -4 | 9 | 24 | 107* | 100* | 40 | 94*
CC(=O)c1c(O)cc(O)c(C(C)=O)c1O | 0 | 91* | -3 | / | 90* | 8 | 106*
CC(=O)Nc1ccc(S(=O)(=O)N2CCC(N3CCCC3)CC2)cc1 | -3 | -2 | -5 | 1 | -2 | 3 | /
CC(C)(C)NC(=S)Nc1ccc(Br)cc1 | -5 | -1 | 5 | -2 | 51* | 18 | 66*
COCCCNCCCCOc1ccc(Br)cc1C | -6 | 4 | 50 | -1 | 63* | 33 | -13 | MPTP abs DR=8.7*;MPTP cs DR=>80
